An excerpt weighted towards active compounds, which were near 7.3% of everything screened.
FLuc modulator – counter-screen for miR-21 project: firefly luciferase inhibitors or activators. actives 6.9% (n = 360,000). AID 588342. purified FLuc, Km substrates, luminescence inhibition. Potency, µM (doses to about 57.5 µM), usual class: inhibitors. P08659; further: nearly all actives have a fitted effect of over 55% in size
Target sequence (P08659 whole entry, looked up): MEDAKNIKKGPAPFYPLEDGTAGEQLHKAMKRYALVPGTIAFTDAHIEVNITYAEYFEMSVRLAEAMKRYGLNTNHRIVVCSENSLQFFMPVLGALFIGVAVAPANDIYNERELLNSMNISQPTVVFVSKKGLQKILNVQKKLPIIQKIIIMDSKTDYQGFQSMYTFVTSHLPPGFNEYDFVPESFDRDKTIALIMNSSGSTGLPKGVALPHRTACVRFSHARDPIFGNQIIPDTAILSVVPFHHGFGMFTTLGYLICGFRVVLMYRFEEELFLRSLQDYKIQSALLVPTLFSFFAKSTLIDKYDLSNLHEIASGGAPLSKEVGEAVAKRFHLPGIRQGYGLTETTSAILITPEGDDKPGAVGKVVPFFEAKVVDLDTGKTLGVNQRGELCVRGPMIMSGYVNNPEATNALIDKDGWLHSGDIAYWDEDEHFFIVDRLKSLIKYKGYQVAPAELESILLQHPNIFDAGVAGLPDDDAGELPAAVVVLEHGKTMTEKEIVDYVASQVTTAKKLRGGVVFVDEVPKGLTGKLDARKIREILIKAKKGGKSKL
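Purified P. pyralis luciferase (10nM final) with 10uM D-luciferin and 10uM ATP (Km levels) in 50mM Tris acetate pH 7.5, 10mM Mg acetate, 0.01% Tween-20, 0.05% BSA; qHTS 6-point titration, ~60 µM downward; luminescence read.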
KinaseGlo FLuc – counter-screen: inhibitors of Kinase-Glo firefly luciferase. Q27757. Kinase-Glo luciferase, ATP luminescence, 8 min. Potency, µM (titrated, usually from 38.3 µM), actives largely listed as inhibitors. actives 0.28% (n = 200,000). AID 1379; further: nearly all actives have a fitted effect of over 60% in size
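Luminescence was the read-out, taken after 8-minute incubation at ambient temperature. Luciferase turned over luciferin with 10 uM ATP in imidazole pH 7.2 buffer containing KCl, MgCl2, Tween 20 and BSA.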
ELG1 genotox – inducers of genotoxicity in HEK293T ELG1-luciferase cells; HEK293T ELG1-luciferase reporter, luminescence, 16 h; Potency, µM (titrated, usually from 46 µM), actives largely listed as activators; actives 1.3% (n = 330,000); AID 504466; further: nearly all actives have a fitted effect of over 60% in size
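Genotoxicity was scored as increased ELG1-luciferase reporter signal, measured by ONE-Glo luminescence (30 min, room temperature). Compound or vehicle exposure of the HEK293T reporter cells lasted 16 hr at 37°C.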
NPC1 promoter act – activators of NPC1 promoter; actives 2.4% (n = 320,000); Huh7 NPC1 promoter luciferase reporter, 24 h; Potency, µM (top dose mostly 9.22 µM), actives largely listed as activators; AID 485313; further: nearly all actives have a fitted effect of over 60% in size
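Quantitative HTS used a cell-based reporter: Huh7 cells stably bearing the NPC1 promoter upstream of luciferase were treated with compounds for 24 h, and promoter activation was read as luminescence.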
Rab9 promoter act – activators of Rab9 promoter; Huh7 Rab9 promoter-luciferase reporter, luminescence, 24 h; Potency, µM (series often up to 9.22 µM), usual class: activators; actives 2.8% (n = 320,000); AID 485297; further: nearly all actives have a fitted effect of over 60% in size
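Stable Rab9-luc Huh7, 1500 cells/well, 2 h settle; cmpd in DMSO, 24 h, 37 °C/5% CO2; luciferase reagent 10 min RT; luminescence.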
SMN2 splice up – SMN2 splice variant enhancement | actives 2.8% (n = 210,000) | AID 1458 | Potency, µM (titrated, usually from 46.1 µM), actives largely listed as activators | HEK293 SMN2-luciferase splicing reporter, luminescence, 30-36 h; further: nearly all actives have a fitted effect of over 55% in size
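HEK293 cells carry an SMN2 […]–luciferase reporter in which exon 7 inclusion puts luciferase in frame. Cells were plated 10-12 h before compound addition, then incubated 30-36 h at 37C. ONE-Glo luminescence was read; sodium butyrate at 4.5 mM final served as control.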
Each line names hits and unclear results; the compound was inactive in the other large screens. The call rests on the fitted dose curve; in most records, active means well fitted curve in the direction sought with a large enough effect; inconclusive means small, poorly fitted or top-dose-only effect, or another doubt; inactive means no such curve, though single readings can be large; an effect the other way counts as inactive or inconclusive.

CCc1ccc(S(=O)(=O)Nc2ccc(-c3nc4cccnc4s3)cc2)s1	FLuc modulator inconclusive, ELG1 genotox 15µM, Rab9 promoter act inconclusive, SMN2 splice up 16µM
O=c1oc(-c2ccccc2)nc2sc3c(c12)CCC3	FLuc modulator 2.39µM, KinaseGlo FLuc inconclusive, SMN2 splice up inconclusive
O=C(c1ccc2c(=O)n3c(nc2c1)CCCCC3)N1CCCCC1	none (no result: KinaseGlo FLuc, SMN2 splice up)
Cc1cc(C)cc(N2CCn3c2nc2c3c(=O)n(Cc3ccc(Cl)cc3)c(=O)n2C)c1	none (no result: KinaseGlo FLuc, ELG1 genotox, NPC1 promoter act, Rab9 promoter act, SMN2 splice up)
COc1ccc(N=C2SCC(=O)N2Cc2ccccc2)cc1	none
O=c1c2cc(-c3ccccc3)sc2nc2n1N=C(c1ccccc1)CS2	FLuc modulator 1.9µM, NPC1 promoter act 2µM, Rab9 promoter act 1.78µM (no result: KinaseGlo FLuc, SMN2 splice up)
CN1CCC[C@@H]1c1cccnc1.O=C(O)c1ccccc1O.O=C([OH2+])c1ccccc1O.O=C([OH2+])c1ccccc1O.[Mn]	none (no result: FLuc modulator, ELG1 genotox, NPC1 promoter act, Rab9 promoter act)
Cc1ccc(S(=O)(=O)NCc2ccccc2)cc1C(=O)N1CC(C)CC(C)C1 (centres undefined)	none (no result: KinaseGlo FLuc, SMN2 splice up)
O=C1/C(=C/c2cccc3ccccc23)CCCc2ccccc21	FLuc modulator 13µM, SMN2 splice up inconclusive
COc1ccc(/C=C/C(=O)Nc2nc(C)c(C(=O)N(C)C)s2)cc1	FLuc modulator 19µM
Cn1nc(/C=C/c2ccccc2)ccc1=O	FLuc modulator inconclusive, KinaseGlo FLuc inconclusive, ELG1 genotox inconclusive, Rab9 promoter act 3.16µM, SMN2 splice up 12.6µM
CCc1ccc(/C=C2\SC(=S)N(CCCC(=O)Nc3ccc(C(=O)O)cc3)C2=O)cc1	FLuc modulator 4.78µM (no result: KinaseGlo FLuc, SMN2 splice up)
CCOc1ccc(C(=O)N(Cc2nc(-c3cccc(C)c3)no2)C(C)C)cc1	none (no result: KinaseGlo FLuc, ELG1 genotox, NPC1 promoter act, Rab9 promoter act, SMN2 splice up)
Cc1sc2c(c1C)c(=O)n(-c1cccc(C(F)(F)F)c1)c(=O)n2Cc1ccc(F)cc1	none (no result: KinaseGlo FLuc, ELG1 genotox, NPC1 promoter act, Rab9 promoter act)
Nc1cccc(-c2nc3ccc(C(=O)c4ccccc4)cc3[nH]2)c1	FLuc modulator 0.757µM, ELG1 genotox inconclusive (no result: KinaseGlo FLuc, SMN2 splice up)
Cc1nonc1C(=O)N/N=C/c1cccc(O)c1	FLuc modulator 12µM, KinaseGlo FLuc 8.91µM
O=C(c1ccc(F)cc1)N1CCC(c2ccccc2)C1 (centres undefined)	FLuc modulator inconclusive, ELG1 genotox inconclusive, NPC1 promoter act 4.5µM, Rab9 promoter act inconclusive (no result: KinaseGlo FLuc, SMN2 splice up)
COCc1cc(=O)[nH]c(Nc2nc3ccc(C)cc3o2)n1	FLuc modulator 17µM, ELG1 genotox 23µM
CC(=O)c1sc(NC(=O)c2ccc(C(C)(C)C)cc2)nc1C	FLuc modulator 1.3µM, ELG1 genotox inconclusive, NPC1 promoter act 1.6µM, Rab9 promoter act 1.6µM (no result: SMN2 splice up)
N#Cc1cccc(CS(=O)(=O)c2ccccc2)c1	none (no result: FLuc modulator, ELG1 genotox, NPC1 promoter act, Rab9 promoter act)
O=c1cc(-c2ccncc2)oc2ccccc12	none
Nc1c(-c2nc(-c3cccs3)no2)nnn1-c1cccc(Cl)c1	none (no result: KinaseGlo FLuc, ELG1 genotox, NPC1 promoter act, Rab9 promoter act, SMN2 splice up)
Cc1sc2nc(-c3ccccc3)oc(=O)c2c1C	FLuc modulator 5.36µM (no result: KinaseGlo FLuc, SMN2 splice up)
O=C(CSc1nnc(NC(=O)c2ccco2)s1)Nc1ccc(F)cc1	FLuc modulator 15.1µM
COc1cccc(C(=O)Nc2cccc3ccccc23)c1	none (no result: KinaseGlo FLuc, SMN2 splice up)
COCCn1c(C)cc(C(=O)CSc2cc(C)c3ccccc3n2)c1C	FLuc modulator 13µM
COc1cc(OC)c(NS(=O)(=O)c2c(C)nc3sc(C)cn3c2=O)cc1Cl	none (no result: KinaseGlo FLuc, ELG1 genotox, NPC1 promoter act, Rab9 promoter act, SMN2 splice up)
O=C(c1ccco1)N1CCN(c2ncnc3c(-c4ccccc4)nsc23)CC1	FLuc modulator 11µM, NPC1 promoter act 3.2µM, Rab9 promoter act 2.8µM
O=C(N/N=C/c1ccc2nccnc2c1)c1ccc(Br)cc1	FLuc modulator inconclusive (no result: KinaseGlo FLuc, SMN2 splice up)
O=C(CCN1C(=O)/C(=C\C=C\c2ccccc2)SC1=S)Nc1ccc(C(=O)O)cc1	FLuc modulator 0.953µM, ELG1 genotox inconclusive, NPC1 promoter act inconclusive (no result: KinaseGlo FLuc, SMN2 splice up)
Cc1nn(-c2ccccc2)c(N)c1N=Nc1ccccc1	FLuc modulator 6.75µM, ELG1 genotox inconclusive, NPC1 promoter act 2.82µM, Rab9 promoter act 2µM, SMN2 splice up 12.6µM
Cc1ccc2nc(Cl)c(C3CC(c4cccs4)=NN3C(=O)CCCC(=O)O)cc2c1 (centres undefined)	none
O=C(NC(=S)Nc1ccc2[nH]ncc2c1)c1ccccc1	FLuc modulator inconclusive, NPC1 promoter act inconclusive, Rab9 promoter act inconclusive
COc1ccc(Nc2nc(N)nc(CSc3nccn3C)n2)cc1	FLuc modulator 21µM, ELG1 genotox inconclusive, NPC1 promoter act 1.4µM, Rab9 promoter act 1.8µM (no result: SMN2 splice up)
[ClH+][Cu][ClH+].[Cu].[OH2+]c1ccc2ccccc2c1CN1CCCCC1.[OH2+]c1ccc2ccccc2c1CN1CCCCC1	none (no result: FLuc modulator, ELG1 genotox, NPC1 promoter act, Rab9 promoter act)
Cc1ccc(NC(=O)Nc2cccs2)c(Cl)c1	FLuc modulator 8.49µM (no result: ELG1 genotox, NPC1 promoter act, Rab9 promoter act)
CSc1ccccc1NC(=O)c1cnc2scc(C)n2c1=O	FLuc modulator inconclusive, ELG1 genotox 18µM, SMN2 splice up inconclusive
COCCNS(=O)(=O)c1cc(F)ccc1OC	SMN2 splice up 3.2µM
O=c1cc(-c2ccccc2O)oc2cc(O)cc(O)c12	none (no result: FLuc modulator, ELG1 genotox, NPC1 promoter act, Rab9 promoter act, SMN2 splice up)
COc1ccc(SC[C@H](CC(C)C)N2CCN(C)CCC2=O)cc1	FLuc modulator inconclusive, ELG1 genotox inconclusive, NPC1 promoter act inconclusive (no result: KinaseGlo FLuc, SMN2 splice up)
Cc1c(C(=O)N2CCC(C)CC2)c(S(=O)(=O)Nc2cccc(C#N)c2)c(C)n1C	none (no result: KinaseGlo FLuc, ELG1 genotox, NPC1 promoter act, Rab9 promoter act, SMN2 splice up)
CCOC(=O)c1ccc(N2CCN(c3cccc(Cl)c3)CC2)c(NC(=O)Nc2ccc(OC)cc2OC)c1	none (no result: KinaseGlo FLuc, ELG1 genotox, NPC1 promoter act, Rab9 promoter act, SMN2 splice up)
